# Reference: PubChem BioAssay (Tox21)
# Results filed as inconclusive are left out. Calls of active or inactive are those of the source. The call rests on the fitted dose curve.
# Molecular target: Vitamin D3 receptor (Homo sapiens) (UniProt P11473)
# Experiment: qHTS assay to identify small molecule agonists of the vitamin D receptor (VDR) signaling pathway (AID 743222)
# Details: HEK293T VDR-UAS-bla, beta-lactamase FRET ratio, 16 h; series mostly up to 63.5 µM
# Description: National Center for Advancing Translational Sciences [NCATS]
# NIH Chemical Genomics Center [NCGC]
# U.S. Environmental Protection Agency [EPA]
# National Institutes of Environmental Health Sciences [NIEHS]
# National Toxicology Program [NTP]
# U.S. Food and Drug Administration [FDA]
# The vitamin D receptor (VDR), a member of nuclear hormone receptor superfamily, plays a critical role in calcium homeostasis and bone metabolism. It is also involved in cell differentiation and growth, and thrombogenicity.
# Tox21 Assay Protocol Summary:
# VDR-bla cells were dispensed at 2,000 cells/6 uL/well into black wall/clear-bottom 1536-well plates using a Multidrop Combi (Thermo Fisher Scientific, Waltham, MA) dispenser. After the assay plates were incubated at a 37C and 5% CO2 for 4 h, 23 nL of compounds dissolved in DMSO, positive controls or DMSO only was transferred to the assay plate by a Pintool station (Kalypsys, San Diego, CA). The plates were incubated at 37C and 5% CO2 for 16 h. After 1 uL of LiveBLAzerTM B/G FRET substrate was added using a Bioraptr Flying Reagent Dispenser (FRD) workstation (Beckman Coulter, Indianapolis, IN, USA), the plates were incubated at room temperature for 2 h, and fluorescence intensity was measured by an Envision plate reader (PerkinElmer, Shelton, CT).
# Sequence of Vitamin D3 receptor (Homo sapiens) (P11473 whole entry, looked up): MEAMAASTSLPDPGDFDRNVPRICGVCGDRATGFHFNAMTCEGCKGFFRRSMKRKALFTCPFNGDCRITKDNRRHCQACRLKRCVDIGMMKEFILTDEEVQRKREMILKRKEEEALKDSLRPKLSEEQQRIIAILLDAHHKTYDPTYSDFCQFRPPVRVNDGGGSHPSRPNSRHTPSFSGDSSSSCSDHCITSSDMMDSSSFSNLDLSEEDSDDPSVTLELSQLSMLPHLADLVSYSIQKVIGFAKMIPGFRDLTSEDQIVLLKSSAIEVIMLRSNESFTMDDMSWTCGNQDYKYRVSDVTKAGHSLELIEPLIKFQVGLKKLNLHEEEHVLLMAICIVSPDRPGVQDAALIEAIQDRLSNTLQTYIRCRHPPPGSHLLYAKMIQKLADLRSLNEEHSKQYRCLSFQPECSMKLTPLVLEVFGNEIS
row,SMILES,outcome
1,C=C1C[C@]23C[C@@]1(O)CC[C@H]2[C@@]12C=C[C@H](O)[C@@](C)(C(=O)O1)[C@H]2[C@@H]3C(=O)O,inactive
2,CCCCCCCCO,inactive
3,Clc1cccc(Cl)c1NC1=NCCN1,inactive
4,CC(=O)OC(C)(C)C1CC=C(C)CC1 (stereo not given),inactive
5,CC(=O)C(C)C,inactive
6,Cc1ccccc1Cl,inactive
7,C=CC(C)(C)C,inactive
8,O=C1C(N(CO)C(=O)NCO)N(CO)C(=O)N1CO (stereo not given),inactive
9,Cc1ccc(C)c(S(=O)(=O)O)c1,inactive
10,CN1CCCC1=O,inactive
11,Cc1ccc(Cl)cc1,inactive
12,Cc1ncc(CO)c(CO)c1O,inactive
13,Cc1ccc([N+](=O)[O-])cc1N,inactive
14,OC[C@H]1O[C@@H](Oc2ccc(O)cc2)[C@H](O)[C@@H](O)[C@@H]1O,inactive
15,Cc1cccc(C)c1[N+](=O)[O-],inactive
16,CC(COCC(C)OC(=O)c1ccccc1)OC(=O)c1ccccc1 (stereo not given),inactive
17,CC(C)=CCC/C(C)=C/C=O,inactive
18,CC/C(C)=N/O,inactive
19,OCCOCCOCCOCCOCCO,inactive
20,CCCN(CCC)C(=O)SCC,inactive

row,SMILES,outcome
1,CCOC(=O)c1ccc(O)cc1,inactive
2,CC1=CC(=O)CC(C)(C)C1,inactive
3,CC1(C)C(=O)N(Cl)C(=O)N1Cl,inactive
4,N#CCC(=O)O,inactive
5,CC(=O)CC(=O)N(C)C,inactive
6,COc1c(Cl)ccc(Cl)c1C(=O)O,inactive
7,Cc1ccncc1,inactive
8,O=C(c1ccccc1)c1ccc(O)c(O)c1O,inactive
9,C=C(CC(=O)O)C(=O)O,inactive
10,CCCCCCCC(=O)O,inactive
11,COC(=O)/C=C\C(=O)OC,inactive
12,CC(C)(C)NC[C@H](O)COc1nsnc1N1CCOCC1,inactive
13,CC1(C)[C@@H](O[C@H]2O[C@H](C(=O)O)[C@@H](O)[C@H](O)[C@H]2O[C@@H]2O[C@H](C(=O)O)[C@@H](O)[C@H](O)[C@H]2O)CC[C@]2(C)[C@H]3C(=O)C=C4[C@@H]5C[C@@](C)(C(=O)O)CC[C@]5(C)CC[C@@]4(C)[C@]3(C)CC[C@@H]12,inactive
14,CC(=O)OCc1ccc2c(c1)OCO2,inactive
15,COC(=O)OC,inactive
16,CC(C=O)Cc1ccc(C(C)(C)C)cc1 (stereo not given),inactive
17,OCC(CO)(CO)CO,inactive
18,Brc1ccc(Oc2ccc(Br)cc2)cc1,inactive
19,NCCNCCNCCN,inactive
20,CCCCCCC(=O)O,inactive
